Assay outcomes from PubChem.
Only some compounds are listed: those with a hit (about 1.7% of all), similar ones and a draw of the others.
IkB signaling: IkB Signaling; ABC-DLBCL IkBa-CBG/CBR dual luciferase ratio, 4 h; response scale: scaled: untreated 0%, proteasome inhibitor 100%; Potency, µM (series often up to 57.1 µM); 110,000 tested, 0.04% active; AID 445, 2006; active = well fitted curve in the direction sought with a large enough effect in the signal ratio, not every such curve was filed as active; inconclusive = small, poorly fitted or top-dose-only effect, or a change in a side signal; the % refers to the signal ratio;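 note: the direction sought is a rising ratio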
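Curves were fitted separately to fusion (green), unfused (red) and ratio luminescence, then classed by r2, magnitude and activity. Cells: OCI-Ly3, 4 h compound plus doxycycline at 37C; 10 uM MG-132 defined full response.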
p53ts 32C tox: qHTS Screen for Compounds that Selectively Target Cancer Cells with p53 Mutations: Cytotoxicity of p53ts Cells at the Permissive Temperature | H1299-p53A138V at 32C, ATP luminescence viability, 24 h | Potency, µM (series often up to 46.1 µM), most hits filed as cytotoxic | 130,000 tested, 0.93% active | AID 924, 2007; note: nearly all actives have a fitted effect of over 55% in size
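Viability by ATPlite luminescence after 24 h compound treatment (up to 46 uM) at the permissive 32C. Cells are H1299 carrying p53 A138V. Scale runs from DMSO basal to 100 uM tamoxifen as full kill; AC50 from Hill fits.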
p53ts 39C tox: qHTS Screen for Compounds that Selectively Target Cancer Cells with p53 Mutations: Cytotoxicity of p53ts Cells at the Nonpermissive Temperature; H1299-p53A138V viability at 39C, ATP luminescence, 24 h; Potency, µM (series often up to 46.1 µM), usual class: cytotoxic; 130,000 tested, 1.5% active; AID 902, 2007; note: nearly all actives have a fitted effect of over 55% in size
Peg3 imprint: qHTS Assay for Compounds that Induce Erasure of Genomic Imprints; mouse ES Peg3-LacZ reporter, beta-gal luminescence, 40 h; Potency, µM (highest dose often 60.7 µM), actives largely listed as activators; 110,000 tested, 0.02% active; AID 1948, 2009
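Gelatin-coated wells received 300 freshly trypsinized female ES cells with a Peg3LacZ-Neo reporter on the maternal allele, then incubated 40 hours at 37C. BetaGlo was added for 5 minutes at room temperature before a single luminescence read.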
Numbers stand for hits; n = inactive; u = inconclusive; x = not tested or not shown; [ ] = another dose, or the depositor's remark. Unless noted, calls come from the whole dose curve; as a rule, active = well fitted curve in the direction sought with a large enough effect; inconclusive = small, poorly fitted or top-dose-only effect, or another doubt; inactive = no such curve, though single readings can be large; an effect the other way counts as inactive or inconclusive.

SMILES | IkB signaling | p53ts 32C tox | p53ts 39C tox | Peg3 imprint
COCCNc1nc(-c2ccc(C(=O)N(C)C)cc2)nc2ccccc12 | n[11.4 µM] | u | u | n
Cc1nnc(SCC(=O)NCc2cccc(F)c2)c2nn(-c3ccccc3)c(C)c12 | n | n | n | n[10.9 µM]
COCCNc1ccnc(-c2c(C)noc2C)n1 | n[11.4 µM] | n | n | n
CCCN(CCC)CC(O)Cn1cc(/C=C/C(=O)c2ccc(OC)cc2)c2ccccc21 (centres undefined) | u | u | 10µM | n[10.9 µM]
CCc1ccccc1NC(=O)CN(C)C(=O)Cn1ncc(Cl)c(Cl)c1=O | x | 3.5µM | 3.2µM | x
Cc1ccc(C(=O)Cn2c3c(sc2=N)CCCC3)cc1 | n | 2µM | 1.6µM | n
Cc1cccc2c1-c1sc(C(=O)N3CCN(c4cccc(Cl)c4)CC3)cc1CO2 | u | n | n | n[10.9 µM]
Cc1ncoc1C(=O)Nc1ccc2c(c1)OCCO2 | n | u | u | n
CCS(=O)(=O)c1ncc(Cl)c(C(=O)N(Cc2ccccc2)Cc2ccco2)n1 | u | 18µM | 4µM | n[10.9 µM]
CCc1nnc(NC(=O)Nc2ccccc2OC)s1 | n | n | n | n
Cc1ccc(NC(=O)CSc2c3c(nc4ccccc24)CCCC3)cc1F | u | u | 15.8µM | n[10.9 µM]
Cc1cccc(C)c1Nc1c(-c2ccc(N3CCOCC3)cc2)nc2ncccn12 | n | n | n | n[10.9 µM]
O=C(c1ccc(Br)o1)N1CCN(c2ccc3nnc(-c4ccccc4)n3n2)CC1 | u | 12.6µM | n | n
Cc1cccc2c1-c1sc(C(=O)NCCCN3CCN(c4cccc(Cl)c4)CC3)cc1CO2 | n | n | 13µM | n[10.9 µM]
Cc1ccc(-n2c(SCc3cccc(F)c3)nc3[nH]ncc3c2=O)cc1C | n | n | n | n[10.9 µM]
COc1ccc(COC(=O)N/N=C2/C[C@@H](O)[C@@H](O)[C@@H]3[C@@H]4C(=O)N(C5CCCCC5)C(=O)[C@H]4CC[C@@H]23)cc1 | x | n[9.22 µM] | n[9.22 µM] | x
CCc1cccc(NC(=O)c2ccc3c(=O)n4nc(Nc5ccccc5OC)sc4nc3c2)c1 | n | 3.2µM | 5µM | n[10.9 µM]
O=C(Nc1ccc(NC(=O)C2CC2)nc1)c1ccccn1 | u | 13µM | 6.3µM | n
COc1ccccc1NC(=O)CSc1nnc(-c2ccc(C)cc2)o1 | u | 7.94µM | 6.31µM | n
Clc1ccc2nc(-c3ccccc3)[nH]c2c1 | x | 10µM | 12.6µM | n
C[C@@H]1CN(CCCn2c3ccccc3c3ccccc32)C[C@H](C)N1 | u | n | 25.1µM | n
Cn1c(C(=O)Nc2ccc3c(c2)OCCO3)cc2sccc21 | u | 12.6µM | 12.6µM | n
c1ccc2c(c1)CCN(Cc1nnnn1Cc1ccc3c(c1)OCO3)C2 | n | n | n | n
Cc1cc(=O)c2c(O)c3c(O)cc(O)c4c5c(O)cc(O)c6c(O)c7c(=O)cc(C)c8c1c2c(c34)c(c65)c78 | x | x | x | n
Cc1ccc(S(=O)(=O)N2CCCc3cc(NS(=O)(=O)c4ccc(C)c(C)c4)ccc32)cc1 | n | n | n | n[10.9 µM]
SMILES | IkB signaling | p53ts 32C tox | p53ts 39C tox | Peg3 imprint
Cc1ccc2c(c1)c(C)c(C)n2CC(O)CN1CCOCC1 (centres undefined) | n | n | n | n
CCc1ccc(Nc2nc3c(S(=O)(=O)c4cccc(Cl)c4)nnn3c3ccsc23)cc1 | n | n | n | n[10.9 µM]
NCCCCNS(=O)(=O)c1cccc2c(Cl)cccc12 | n | n | 16µM | n
O=C1c2ccccc2C(=O)N1c1ccc(Cc2ccc(N3C(=O)c4ccccc4C3=O)cc2)cc1 | n[11.4 µM] | n[9.22 µM] | n[9.22 µM] | n[10.9 µM]
CCN1CCN(c2cc(C)c3cc(NC(=O)c4cccc(Cl)c4)ccc3n2)CC1 | u | 14µM | 2.5µM | n[10.9 µM]
Oc1c(Cl)cc(Cl)c2cccnc12 | x | u | 3.2µM | n
N=c1n(CCO)c2ccccc2n1CCOc1ccc(Cl)cc1Cl | u | u | 13µM | n
CCN(CC)C[C@@H](O)c1ccc2ccc3ccccc3c2c1 | n[11.4 µM] | n[9.22 µM] | n[9.22 µM] | n[10.9 µM]
COc1ccc(CNC(=O)C(C(C)C)N2Cc3ccccc3C2=O)cc1 (centres undefined) | x | n | x | x
CCOc1ccc(-c2cc(CCCC(=O)NCc3cccnc3)no2)cc1 | u | 15.8µM | u | n
c1c2c(cc3sc(N4CCCCC4)nc13)OCO2 | u | 6.31µM | 10µM | n
C=C(C)C(O)/C=C/C=C/c1ccccc1 (centres undefined) | x | n[9.22 µM] | n[9.22 µM] | x
COc1ccc(CNC(=O)c2cc(-c3ccc(Br)s3)nc3ccccc23)cc1 | n | n | 10µM | n[10.9 µM]
CCOc1ccc(/C=C/c2nc3ccccc3n2S(=O)(=O)c2ccc(Br)cc2)cc1 | u | 7.9µM | 7.9µM | n[10.9 µM]
CC(=O)c1ccc(S(=O)(=O)Nc2ccc(-c3ccc(N4CCCCC4)nn3)cc2)cc1 | u | u | 4µM | n[10.9 µM]
N=C(N)C(N=Nc1ccccc1)C(=N)N (centres undefined) | n[11.4 µM] | n[9.22 µM] | n[9.22 µM] | n[10.9 µM]
CO[C@H]1COC(=O)[C@H](C)NC(=O)C/C=C\[C@@H](C)[C@@H](NS(=O)(=O)c2ccc(C)cc2)COC(=O)C/C=C\[C@@H]1C | x | n[9.22 µM] | n[9.22 µM] | x
CCOc1ccc(NC(=O)c2oc(=O)c3ccccc3c2-c2ccc(C)cc2)cc1 | u | n | n | n[10.9 µM]
O=Nc1c(-c2c(O)[nH]c3cc(Br)ccc23)[nH]c2ccccc12 | x | 13µM | 13µM | n
COc1ccc2ncc3c(-c4ccc(C)c(C)c4)nn(CC(=O)NC4CCCCC4)c3c2c1 | n | n | n | n[10.9 µM]
Cc1ccsc1C(=O)Nc1ccc2c(c1)OCCO2 | x | x | 14.1µM | x
CCCN(CCC)C(=O)CSc1c2c(nc3ccc(Cl)cc13)CCCC2 | u | 20µM | u | n[10.9 µM]
c1ccc(CCc2nn3c(-c4ccncc4)nnc3s2)cc1 | n | n | n | n
CCc1nnc2n1N(C(C)=O)C(c1ccc(C(C)(C)C)cc1)=C(C(C)=O)S2 | u | n | 13µM | n[10.9 µM]
Cc1ccc(/C=C/c2onc(C)c2S(=O)(=O)N2CCC(C(=O)Nc3cccc(C#N)c3)CC2)cc1 | n | n | n | n[10.9 µM]
SMILES | IkB signaling | p53ts 32C tox | p53ts 39C tox | Peg3 imprint
CCc1ccc2oc(-c3cc(N)ccc3O)nc2c1 | u | 12.6µM | 12.6µM | n
Cc1ccc(CNC(=O)Cn2cc(S(=O)(=O)Cc3cccc(Cl)c3)c3ccccc32)cc1 | x | n | x | x
CS(=O)(=O)c1oc(-c2ccc(F)cc2)nc1S(=O)(=O)c1ccc(Cl)cc1 | u | 13µM | 4µM | n[10.9 µM]
CCCCCc1nn2cc(-c3ccccc3)nc2s1 | u | u | 10µM | n[10.9 µM]
O=C(c1csnn1)N1CCC[C@@]2(CCN(c3ccccc3)C2)C1 | n[11.4 µM] | n | n | x
[O-]/[N+](=N\O)c1ccccc1 | n | n[1.84 µM] | n | n
CCCCN(CCCC)S(=O)(=O)c1ccc(C(=O)Nc2nnc(CSC)o2)cc1 | n | n | 16µM | n
CCOC(=O)c1cccc(NC(=O)c2cnccn2)c1 | n | n | n | n
CN(C)c1ccc(-c2nc(NC3CCNCC3)c3ccccc3n2)cc1 | n[11.4 µM] | u | 10µM | n
